In the library only some 19% were active in any assay of this set; here they are far more common.
HT1080-NT tox: kills 2HG-producing HT-1080-NT fibrosarcoma cells; HT-1080-NT fibrosarcoma viability, CellTiter-Glo ATP luminescence, 48 h; Potency, µM (top dose mostly 46.1 µM), for inactives: at the top dose activity, negative = less viability, hits mostly cytotoxic; 1.6% of 360,000 active; AID 686970;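 also: NT is the 2HG producing partner of a matched IDH1 knockdown line; potency is read from the fitted curve at half-maximal effect; 0% = DMSO-treated cells and -100% = media-only wells without cells; nearly all actives have a fitted effect of over 55% in size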
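750 cells/well, RPMI + 5% FBS; 2 h settle, compound pin-transfer, 48 h at 37 degrees C. CellTiter-Glo 10 min RT, luminescence. Normalized to DMSO and media-only wells.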
uPA generation: inhibitors of cell surface uPA generation | 0.31% of 330,000 active | AID 540303 | cell surface uPA generation assay, qHTS | Potency, µM (highest dose often 38.3 µM), inactives show at the top dose activity change, negative = inhibition, most hits filed as inhibitors; active = well fitted inhibition curve with a large enough effect; inconclusive = small, poorly fitted or top-dose-only effect; inactive = no such curve, though single readings can be large or run the other way; tested in mouse RAW 264.7 cells; also: potency is read from the fitted curve at half-maximal effect; nearly all actives have a fitted effect of over 55% in size
HT1080 IDH1KD tx: kills HT-1080 cells with IDH1 knockdown; HT-1080 IDH1 knockdown viability, ATP luminescence, 48 h; Potency, µM (top dose mostly 46.1 µM), for inactives: at the highest dose activity, negative = toxicity, actives largely listed as cytotoxic; 2% of 360,000 active;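 also: potency is read from the fitted curve at half-maximal effect; 0% = DMSO wells and -100% = cell-free medium wells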
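HT-1080-IDH1KD cells (IDH1 knocked down), 750/well in RPMI with 5% FBS, treated with compound 48 h at 37 degrees C. Viability by CellTiter-Glo luminescence, normalised to DMSO and no-cell wells; concentration-response curves classed.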
IL-1B inflam inh: blocks inflammasome-driven IL-1 beta release; activity change, % at 57.5 µM; THP-1 LPS/ATP IL-1B secretion, AlphaLISA, 16 h; stronger effect = lower value; AID 743279; 4.7% of 360,000 active; in the data active = activity change below about -50%; inconclusive = mostly about -30% to -49%
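Secreted IL-1B measured by AlphaLISA bead assay after 16 h compound exposure of THP-1 cells; compounds (final up to 57.5 uM) added 1 h before LPS (250 ng/mL) and ATP (1.25 mM) stimulation; lower signal means less secretion.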
TDP1 cell CPT: growth inhibition of DT40 Tdp1-/-;hTDP1 cells with camptothecin (screen for TDP1 inhibitors). chicken DT40 Tdp1-/-;hTDP1 cells + 20 nM CPT, ATP luminescence, 48 h. Potency, µM (series often up to 46.2 µM), without a hit: top-dose activity change, negative = growth inhibition, most hits filed as inhibitors. 12% of 420,000 active; also: potency is read from the fitted curve at half-maximal effect; nearly all actives have a fitted effect of over 55% in size
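Chicken DT40 Tdp1-/- cells complemented with human TDP1, 400 cells/well, exposed to compounds plus 20 nM camptothecin for at least 48 h at 37 C; viability read as ATP content by CellTiter-Glo luminescence.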
DT40 TDP1 no CPT: qHTS for Inhibitors of human tyrosyl-DNA phosphodiesterase 1 (TDP1): qHTS in cells in absence of CPT. DT40 Tdp1-/- hTDP1 cells, no CPT, ATP luminescence, 48 h. Potency, µM (doses to about 46.2 µM), inactives show at the highest dose activity change, negative = growth inhibition, actives largely listed as inhibitors. 15% of 420,000 active; also: potency is read from the fitted curve at half-maximal effect; nearly all actives have a fitted effect of over 55% in size
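Growth kinetics read by CellTiter-Glo luminescence after ≥48 hr at 37 °C. Cells: DT40 Tdp1-/- stably carrying human TDP1, 400 per well, compound exposure in the absence of CPT (DMSO vehicle).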
Starred values were filed as active, the others as inactive. Unless noted, calls follow the shape of the dose curve; as a rule, active = well fitted curve in the direction sought with a large enough effect; inconclusive = small, poorly fitted or top-dose-only effect, or another doubt; inactive = no such curve, though single readings can be large; an effect the other way counts as inactive or inconclusive. Unless noted, % is scaled to controls: 0 for no effect and ±100 for the full control effect.

For Cc1cc(C)nc(NC(=O)/C=C/c2ccccc2Cl)n1 the results were HT1080-NT tox 17%, uPA generation -3%, HT1080 IDH1KD tx 8%, IL-1B inflam inh inconclusive, TDP1 cell CPT 8% and DT40 TDP1 no CPT -12%.
Screening CC(=O)c1c(C)[nH]c(C(=O)OCC(=O)c2ccc(C)s2)c1C returned HT1080-NT tox 1%, uPA generation -9%, HT1080 IDH1KD tx -1%, IL-1B inflam inh -8, TDP1 cell CPT 23µM* and DT40 TDP1 no CPT 18µM*.
Cc1ccc(C(=O)NNC(=O)c2ccc(S(=O)(=O)N(C)c3ccccc3)cc2)cc1 was read as HT1080-NT tox 1%, uPA generation -12%, HT1080 IDH1KD tx 1%, IL-1B inflam inh 14, TDP1 cell CPT -1% and DT40 TDP1 no CPT -4%.
For COc1ccc(-c2nc(NC(=O)c3ccco3)sc2C)cc1 the results were HT1080-NT tox 0%, HT1080 IDH1KD tx -22%, IL-1B inflam inh 3, TDP1 cell CPT 21µM* and DT40 TDP1 no CPT 23µM*.
For Clc1cccc(C=NC=Nc2cccc(Cl)c2)c1 the results were TDP1 cell CPT 4% and DT40 TDP1 no CPT -6%.
Screening CC1CC(C)(C)CC2(C1)NC(=O)N(CC(=O)Nc1cc([N+](=O)[O-])ccc1F)C2=O (configuration not stated) returned HT1080-NT tox -18%, uPA generation 2%, HT1080 IDH1KD tx -25%, IL-1B inflam inh -1, TDP1 cell CPT 15µM* and DT40 TDP1 no CPT 10µM*.
Screening O=C(NC(C(=O)N/N=C/c1cc([N+](=O)[O-])ccc1O)c1n[nH]c(=O)c2ccccc12)c1ccccc1 (configuration not stated) returned HT1080-NT tox -26%, uPA generation 2%, HT1080 IDH1KD tx inconclusive, IL-1B inflam inh 101, TDP1 cell CPT -3% and DT40 TDP1 no CPT inconclusive.
For CC(C)Oc1ccc(CCC(=O)NNC(=S)Nc2ccccc2)cc1 the results were HT1080-NT tox 14%, uPA generation -5%, HT1080 IDH1KD tx 5%, IL-1B inflam inh 59, TDP1 cell CPT -23% and DT40 TDP1 no CPT 18µM*.
Screening CC1CN(C(=O)CCC(=O)N2CCN(c3cccc(C(F)(F)F)c3)CC2)c2ccccc2O1 (configuration not stated) returned HT1080-NT tox -7%, uPA generation -11%, HT1080 IDH1KD tx -21%, IL-1B inflam inh -22, TDP1 cell CPT 18µM* and DT40 TDP1 no CPT 21µM*.
For C#CCOCCOCCOCCNc1nc(N2CCN(C(=O)[C@H]([C@@H](C)CC)n3cc(CCCN=C(N)N)nn3)CC2)nc(N2CCN(C(=O)[C@H](CCCCN)n3cc(CC(C)O)nn3)CC2)n1 (some centres not stated) the results were HT1080-NT tox 11%, uPA generation -6%, HT1080 IDH1KD tx 8%, IL-1B inflam inh 9, TDP1 cell CPT -1% and DT40 TDP1 no CPT -3%.
`Cc1cn2c(=O)cc(COc3ccc(NC(=O)COc4ccccc4)cc3)nc2s1` gave TDP1 cell CPT 3% and DT40 TDP1 no CPT -25%.
Screening Cc1ccc2c(c1)CCCN2C(=O)CCc1nc2ccccc2c(=O)[nH]1 returned HT1080-NT tox 8.2µM*, uPA generation -4%, HT1080 IDH1KD tx inconclusive, IL-1B inflam inh 11, TDP1 cell CPT 0.46µM* and DT40 TDP1 no CPT inconclusive.
For N#Cc1ccc(Oc2ccc(S(=O)(=O)N3CCOCC3)cn2)cc1 the results were HT1080-NT tox 5%, uPA generation 3%, HT1080 IDH1KD tx 1%, IL-1B inflam inh 1, TDP1 cell CPT -20% and DT40 TDP1 no CPT -13%.
Screening CC(CNC(=O)c1ccc2nc(Cc3ccccc3)oc2c1)c1ccccc1 (configuration not stated) returned TDP1 cell CPT inconclusive and DT40 TDP1 no CPT 16µM*.
`CCn1c(COc2ccccc2C)nnc1SCC(=O)OC` gave HT1080-NT tox 11%, uPA generation 0%, HT1080 IDH1KD tx 11%, IL-1B inflam inh 8, TDP1 cell CPT -13% and DT40 TDP1 no CPT -3%.
S=c1[nH]c2ccccc2n1Cc1ccccc1 was read as HT1080-NT tox -14%, uPA generation 1%, HT1080 IDH1KD tx -18%, IL-1B inflam inh -16, TDP1 cell CPT inconclusive and DT40 TDP1 no CPT inconclusive.
`CNC(=O)c1sc2ncccc2c1-n1cccc1` gave TDP1 cell CPT -22% and DT40 TDP1 no CPT inconclusive.
For COc1ccc(CCNC(=O)c2cnc3ccc(C)cn3c2=O)cc1 the results were TDP1 cell CPT inconclusive and DT40 TDP1 no CPT -26%.
`COc1cc(/C=C2\SC(=S)N(CCC(=O)Nc3ccccc3)C2=O)cc(OC)c1OC` gave HT1080-NT tox inconclusive, uPA generation 7%, HT1080 IDH1KD tx inconclusive, IL-1B inflam inh 8, TDP1 cell CPT inconclusive and DT40 TDP1 no CPT inconclusive.
CC(C)CCNC(=O)CSCc1cnn(-c2ccccc2)c1-n1cccc1 was read as TDP1 cell CPT 21µM* and DT40 TDP1 no CPT 21µM*.
For COC(=O)C(NC(=O)c1ccc(F)cc1)(Nc1ncc(S(=O)(=O)c2ccc([N+](=O)[O-])cc2)s1)C(F)(F)F (configuration not stated) the results were HT1080-NT tox inconclusive, uPA generation 1%, HT1080 IDH1KD tx inconclusive, IL-1B inflam inh -3, TDP1 cell CPT 16µM* and DT40 TDP1 no CPT 13µM*.
`CC(C)(C)CC(C)(C)c1ccc(O)c(CN2CCN(CCC#N)CC2)c1` gave HT1080-NT tox 8%, uPA generation 6%, HT1080 IDH1KD tx -21%, IL-1B inflam inh -57*, TDP1 cell CPT inconclusive and DT40 TDP1 no CPT 23µM*.
For COc1ccc(-c2coc3ccc(OC4OC(COC(C)=O)C(OC(C)=O)C(OC(C)=O)C4OC(C)=O)cc3c2=O)cc1 (configuration not stated) the results were TDP1 cell CPT 2.7µM* and DT40 TDP1 no CPT 1.1µM*.
O=C(CNc1ccc(Cl)cc1)c1ccc(Br)cc1 was read as HT1080-NT tox -19%, uPA generation -6%, HT1080 IDH1KD tx -17%, IL-1B inflam inh -11, TDP1 cell CPT 2% and DT40 TDP1 no CPT -7%.
`CCN(CC)CCNC(=O)c1ccc(NC(=O)c2ccccc2-c2ccc(C(F)(F)F)cc2)cc1` gave HT1080-NT tox 23µM*, uPA generation 1%, HT1080 IDH1KD tx 18µM*, IL-1B inflam inh -67*, TDP1 cell CPT 18µM* and DT40 TDP1 no CPT inconclusive.
Screening Cc1ccc(C(=O)NCCSCc2ccc(Cl)cc2Cl)cc1[N+](=O)[O-] returned HT1080-NT tox -16%, uPA generation 3%, HT1080 IDH1KD tx 0%, IL-1B inflam inh -58*, TDP1 cell CPT -1% and DT40 TDP1 no CPT inconclusive.

Screens from PubChem BioAssay.
